Results reported in PubChem BioAssay AID1030 (National Center for Advancing Translational Sciences (NCATS), 2008).
Among all 220,000 compounds or so, about 16,000 (7.3%) were called active. Roughly 25% stayed inconclusive and do not appear here. Shown is part of a subset that was picked to be rich in actives. A number with no mark means an inactive call. Calls follow the shape of the dose curve; as a rule, active = well fitted inhibition curve with a large enough effect (not every such curve was filed as active); inconclusive = small, poorly fitted or top-dose-only effect, or another doubt; inactive = no such curve, though single readings can be large or run the other way.

Biological target: Aldehyde dehydrogenase 1A1 (Homo sapiens) (UniProt P00352)
Experiment: qHTS Assay for Inhibitors of Aldehyde Dehydrogenase 1 (ALDH1A1);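 as to activity, negative = inhibition: plate controls were no enzyme wells and a reference inhibitor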
Conditions: Purified ALDH1A1, NADH fluorescence, propionaldehyde substrate; series mostly up to 75.3 µM; activity, negative = inhibition: at the top concentration
Potency is read from the fitted curve at half-maximal effect.

Aldehyde dehydrogenase 1A1 (Homo sapiens), sequence (P00352 whole entry, looked up): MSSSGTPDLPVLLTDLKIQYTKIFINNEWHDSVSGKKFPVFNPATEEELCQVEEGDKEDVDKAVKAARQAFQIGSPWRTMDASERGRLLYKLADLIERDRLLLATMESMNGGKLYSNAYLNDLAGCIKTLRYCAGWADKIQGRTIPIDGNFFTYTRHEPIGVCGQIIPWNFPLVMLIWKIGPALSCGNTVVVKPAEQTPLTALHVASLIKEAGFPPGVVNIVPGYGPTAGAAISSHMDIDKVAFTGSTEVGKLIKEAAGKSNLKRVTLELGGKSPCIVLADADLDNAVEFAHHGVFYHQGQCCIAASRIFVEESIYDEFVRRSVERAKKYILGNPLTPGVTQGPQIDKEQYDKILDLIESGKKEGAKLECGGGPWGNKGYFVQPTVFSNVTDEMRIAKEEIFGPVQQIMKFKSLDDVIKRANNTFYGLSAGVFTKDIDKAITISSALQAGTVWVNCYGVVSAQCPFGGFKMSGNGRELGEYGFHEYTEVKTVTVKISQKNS

Row | SMILES | activity, negative = inhibition | Potency
1 | Cc1c(/C=N\NC(=O)c2cc3ccccc3o2)c2ccccc2n1C | 3.07% | –
2 | O=C(CSCc1c(F)cccc1Cl)NCC1CCCO1 (configuration not stated) | 2.6% | –
3 | COc1ccc(C2=CC(c3cccc(OC)c3)n3nnnc3N2)cc1 (configuration not stated) | 3.52% | –
4 | CS(=O)(=O)c1ccc2nc(NC(=O)C3C4C=CC(C4)C3C(=O)O)sc2c1 (configuration not stated) | – | 5.62 µM (active)
5 | OC(c1nnc(-c2ccccc2)o1)c1cccs1 (configuration not stated) | 10.2% | –
6 | COCCNC(=S)c1ccc(OC)cc1 | – | 20 µM (active)
7 | CC(C)(C)NC(=O)NC(=O)COC(=O)CCC1CCCCC1 | -5.33% | –
8 | COc1cc(/C=C/C2=CC(C)(C)NC(=S)N2)cc(OC)c1OC | – | 3.98 µM (active)
9 | COc1ccc(CNC(=O)CN2CCC(n3nnc4cc(F)ccc43)CC2)cc1 | 2.04% | –
10 | CC(=O)Nc1nc(N(C)C)nc(N(C)C)n1 | 5% | –
11 | CCCOC(=O)c1ccc(N2C(=O)c3ccccc3C2=O)cc1 | 1.75% | –
12 | CC(C)(C)C1C/C(=C/c2ccco2)C(=O)/C(=C/c2ccco2)C1 (configuration not stated) | – | 7.94 µM (active)
13 | CC1(C)O[C@@H]2C[C@@H]3[C@H]4C[C@@H](F)C5=CC(=O)C=C[C@]5(C)[C@@]4(F)[C@@H](O)C[C@]3(C)[C@]2(C(=O)CO)O1 | 12.1% | –
14 | CCOC(=O)CCC(=O)OCC(=O)NC(C)C1CC2CCC1C2 (configuration not stated) | – | 15.8 µM (active)
15 | CCOC(=O)c1[nH]c2c(c1-c1ccccc1)C(=O)CC(c1ccc(Cl)cc1)C2 (configuration not stated) | 8.72% | –
16 | OC(COc1ccccc1)Cn1cc(Br)cn1 (configuration not stated) | 2.81% | –
17 | CCOc1ccc(N=Cc2c(O)n(-c3cccc(C)n3)c(=O)c3ccccc23)cc1 | -2.85% | –
18 | Cc1ccc(C(=O)CS(C)(=O)=O)cc1 | -3.97% | –
19 | CC(C)(C)c1ccc(/C=C/C(=O)NC2CCS(=O)(=O)C2)cc1 (configuration not stated) | -11.6% | –
20 | Cc1cc2c(cc1C)[n+](C)cn2CC(O)COCC1CC=CCC1 (configuration not stated) | -2.51% | –
21 | O=C(COC(=O)c1ccc(Cl)nc1)NCc1cccs1 | – | 8.91 µM (active)
22 | CC1=NN(C(=O)CCCc2ccccc2)C(O)(C(F)(F)F)C1 (configuration not stated) | 0.404% | –
23 | CCOC(=O)C1(CCOc2ccccc2)CCN(C(=O)c2cncs2)CC1 | -4.17% | –

Row | SMILES | activity, negative = inhibition | Potency
24 | CCN(CC)S(=O)(=O)c1cccc(C(=O)Nc2ccccc2)c1 | -7.46% | –
25 | Cc1ccc(Oc2cc(NC(=O)CCCn3nc(C)c([N+](=O)[O-])c3C)cc([N+](=O)[O-])c2)cc1 | -9.52% | –
26 | CSc1nc(N(C)NC(=O)c2cccc(C)c2)c2ccccc2n1 | -0.565% | –
27 | O=C(CSc1nnnn1C1CCCC1)Nc1ccc2c(c1)OCCO2 | – | 6.31 µM (active)
28 | O=C(CN1CCN(C/C=C/c2ccccc2)CC1)Nc1ccc(F)cc1F | 9.94% | –
29 | Cc1ccc2nc(-c3ccccn3)cc(C(=O)Nc3ccc4c(c3)OCO4)c2c1 | 4.03% | –
30 | Cn1c(SCC(=O)Nc2ccc(Br)cc2F)nnc1-c1ccco1 | -4.47% | –
31 | CN1CCN(CC(=O)C23CC4CC(CC(C4)C2)C3)CC1 | – | 20 µM (active)
32 | O=C(c1cccnc1)N(c1cc2sc(=O)oc2c2ccccc12)S(=O)(=O)c1ccccc1 | – | 10 µM (active)
33 | NC(N)=N/N=C/c1ccc(Cl)c([N+](=O)[O-])c1 | 4.87% | –
34 | Cc1ccc(-n2c(Cc3cccs3)nnc2SCC(=O)OC(C)C)cc1 | – | 5.62 µM (active)
35 | COc1ccc(OC)c(C(=O)c2ccc(C(=O)O)cc2)c1 | 20.8% | –
36 | CSCCC(NC(=O)C1CCC(C)CC1)C(=O)NCc1ccco1 (configuration not stated) | 5.15% | –
37 | CC(C)OCCCNC(=S)N1CCC(C(=O)c2ccc3c(c2)OCCO3)CC1 | -11.4% | –
38 | CC(C)CNC(=O)/C=C/C(=O)O | 0.351% | –
39 | O=C(CSc1nnc2ccc(-c3ccncc3)nn12)N1CCCCC1 | -9.62% | –
40 | CSCCC(NC(=O)c1ccc(=O)n(C)n1)c1nc2ccccc2[nH]1 (configuration not stated) | 11.8% | –
41 | CC(C)(C)n1nnnc1C(c1ccc(F)cc1)N1CCN(Cc2ccc3c(c2)OCO3)CC1 (configuration not stated) | -1.16% | –
42 | CC(c1ccco1)N(C(=O)COc1ccccc1[N+](=O)[O-])c1ccccn1 (configuration not stated) | – | inactive
43 | O=C1CCC/C(=N\NC(=O)NC2CCCCC2)C1 | 2.09% | –
44 | O=C(Nc1ccc(Br)cn1)c1ccc([N+](=O)[O-])cc1Cl | -6.95% | –
45 | C=CCn1c(SCc2csc(C)n2)nc2scc(-c3ccc(C)o3)c2c1=O | – | 22.4 µM (active)
46 | O=C1OC(/C=C/c2ccccc2)=NC/1=C/c1ccco1 | – | 11.2 µM (active)

Row | SMILES | activity, negative = inhibition | Potency
47 | COc1ccc(NC(=S)Nc2ccc(S(N)(=O)=O)cc2)c(C)c1 | -13.6% | –
48 | O=C1CCCC2=C1C(c1cccs1)CC(=O)N2c1ccc(F)cc1 (configuration not stated) | 2.98% | –
49 | CC(C)c1nc2sc3c(c2c(=O)n1N)CC(C)(C)OC3 | 11.1% | –
50 | Cc1ccc(COc2ccc(/C=N/NC(=O)CN3CCCCC3)cc2)cc1 | 8.06% | –
51 | O=C(Nc1cccc(F)c1)N1C2CCC1CC(O)(c1cccnc1)C2 (configuration not stated) | 2.68% | –
52 | COc1ccc(C(=O)N2CCC(C(=O)Nc3ccc(C)cc3)CC2)cc1 | -1.59% | –
53 | CCOC(=O)N1CCN(Cc2nc(N)nc(Nc3ccc(C)cc3)n2)CC1 | -7.53% | –
54 | CCOC(=O)CNC(=O)c1nn(-c2cccc(OC)c2)c(=O)c2ccccc12 | -2.61% | –
55 | COC(=O)c1ccc(CSc2nncn2N)cc1 | 10.2% | –
56 | CN(C)/C=C1/C(=O)Nc2ccccc21 | -4.37% | –
57 | COc1cccc(Oc2ccc(N)cc2)c1 | -8.54% | –
58 | CC1(CCC(=O)OC2CCCCC2)OCCO1 | -6.23% [at 13.5 µM] | –
59 | CCC(=O)c1ccc(OCC(O)Cn2nc(C)c(C(C)=O)c2C)cc1 (configuration not stated) | 6.23% | –
60 | Cc1sc2c(c1C)c(=O)n(-c1ccccc1)c(=O)n2CC(=O)NCC1CCCO1 (configuration not stated) | -1.33% | –
61 | CN1CCCN(C(=O)C2CCCCC2)CC1 | -8.59% | –
62 | Cc1cccc(NC(=O)CSC(N)=O)c1C | – | 7.08 µM (active)
63 | COc1cc(C(=S)NCc2ccccc2)cc(Br)c1O | – | 1.78 µM (active)
64 | O=C(NNC(=S)Nc1ccc(Br)cc1Cl)c1ccco1 | – | 12.6 µM (active)
65 | CCOC(=O)N1CCN(CC(=O)Nc2ccc(F)cc2)CC1 | -2.18% | –
66 | CCOc1ccc(C(=O)Nc2cc(OC)ccc2OC)cc1 | 10.8% | –
67 | CCOc1cc(NC(=O)CCl)c(OCC)cc1NC(C)=O | – | 25.1 µM (active)
